Targets with a hit are over-represented here; the source holds about 8,800 in all. About 0.5% of all pairs of compound and target were hits. A number with no mark means an inactive call.
Columns and labels:
Experiment in all cases: log2 fold change, soluble protein after heating vs DMSO (PISA); higher = thermal stabilisation; K562 lysate, 10 uM; active = over 0.2 and 3.5 SD of the protein, either way, in both replicates (recomputed)
erlotinib = compound: C#Cc1cccc(Nc2ncnc3cc(OCCOC)c(OCCOC)cc23)c1 [erlotinib]
Procedure, shortened: (§1)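 Quantification was by TMTpro 16plex LC-MS/MS with equalised channel sums, applied to the supernatant after 21,000xg for 90 min. Samples were crude K562 extract at 1 mg/mL protein in PBS pH 7.4 with 1 mM MgCl2, treated with 10 μM compound for 30 min, heated for 3 min across 48°C-58°C, pooled and brought to 0.5% NP-40 at 4°C. Values are log-two fold changes in thermal stability relative to solvent controls, from duplicates.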

[1] = compound: C/C(=N\NC(=O)C1=CC(=CC=C1)S(=O)(=O)N2CCOCC2)/C3=C(C=CC(=C3)Cl)O
Procedure, shortened: as §1

[2] = compound: C1=CC(=CC=C1C2=NC3=C(N2)C=C(C=C3)C(=O)N)OC4=CC=C(C=C4)Cl
Procedure, shortened: as §1

[3] = compound: C1=CC2=C(C=CC(=C2)/C=C\3/C(=O)NC(=NCC4=CC=CS4)S3)N=C1
Procedure, shortened: as §1

[4] = compound: C1=CC2=NC=CN=C2C=C1/C=C/3\C(=O)NC(=O)S3
Procedure, shortened: as §1

[5] = compound: C1=CC=C(C=C1)C2=NC(=C(N2)C3=CC=NC=C3)C4=CC(=C(C=C4)Cl)O
Procedure, shortened: as §1

[6] = compound: C1=CC=C2C(=C1)C3=NNC4=CC=CC(=C43)C2=O
Procedure, shortened: as §1

[7] = compound: C1CCN(C1)C(=O)NC2=CC=CC(=C2)NC3=NC=C(C(=N3)NCCC4=CN=CN4)Br
Procedure, shortened: as §1

[8] = compound: C1CN(CCC1(CC2=CC=C(C=C2)Cl)N)C3=NC=NC4=C3C=CN4
Procedure, shortened: as §1

IRAK-1-4 Inhibitor I = compound: C1COCCN1CCN2C3=CC=CC=C3N=C2NC(=O)C4=CC(=CC=C4)[N+](=O)[O-] [IRAK-1-4 Inhibitor I]
Procedure, shortened: as §1

ibrutinib = compound: C=CC(=O)N1CCC[C@@H](n2nc(-c3ccc(Oc4ccccc4)cc3)c3c(N)ncnc32)C1 [ibrutinib]
Procedure, shortened: as §1

[9] = compound: CC(=O)c1cnc2ccc(-c3cc(Cl)c(O)c(Cl)c3)nc2c1N[C@H]1CC[C@H](CN(C)C)CC1
Procedure, shortened: as §1

ralimetinib = compound: CC(C)(C)Cn1c(N)nc2ccc(-c3[nH]c(C(C)(C)C)nc3-c3ccc(F)cc3)nc21 [ralimetinib]
Procedure, shortened: as §1

[10] = compound: CC(C)(O)CC(=O)NCCn1ccc2ncnc(Nc3ccc(Oc4cccc(C(F)(F)F)c4)c(Cl)c3)c21
Procedure, shortened: as §1

[11] = compound: CC(C)C1=C2N=C(C=C(N2N=C1)NCC3=CC=CC=C3)NCCCCCCN
Procedure, shortened: as §1

[12] = compound: CC1=C(C(CC(=O)N1)C2=CC=C(C=C2)C(F)(F)F)C(=O)NC3=C(C=C4C(=C3)C=NN4)F
Procedure, shortened: as §1

[13] = compound: CC1=C(C2=C(C=C1)C(=O)C3=CC=CC=C3N2CCCN)C
Procedure, shortened: as §1

[14] = compound: CC1=C(C=C(C=C1)NC(=O)C2=CC(=CC=C2)C(C)(C)C#N)NC3=CC4=C(C=C3)N=CN(C4=O)C
Procedure, shortened: as §1

[15] = compound: CC1=C(C=C(C=C1)NC(=O)C2=CC(=CC=C2)N(C)C)NC(=O)C3=CC=C(C=C3)O
Procedure, shortened: as §1

[16] = compound: CC1=CC=C(C=C1)SC2=C3C=C(SC3=CN=C2)C(=O)N
Procedure, shortened: as §1

Sequence of UniProt Q99708 (Q99708 whole entry, looked up): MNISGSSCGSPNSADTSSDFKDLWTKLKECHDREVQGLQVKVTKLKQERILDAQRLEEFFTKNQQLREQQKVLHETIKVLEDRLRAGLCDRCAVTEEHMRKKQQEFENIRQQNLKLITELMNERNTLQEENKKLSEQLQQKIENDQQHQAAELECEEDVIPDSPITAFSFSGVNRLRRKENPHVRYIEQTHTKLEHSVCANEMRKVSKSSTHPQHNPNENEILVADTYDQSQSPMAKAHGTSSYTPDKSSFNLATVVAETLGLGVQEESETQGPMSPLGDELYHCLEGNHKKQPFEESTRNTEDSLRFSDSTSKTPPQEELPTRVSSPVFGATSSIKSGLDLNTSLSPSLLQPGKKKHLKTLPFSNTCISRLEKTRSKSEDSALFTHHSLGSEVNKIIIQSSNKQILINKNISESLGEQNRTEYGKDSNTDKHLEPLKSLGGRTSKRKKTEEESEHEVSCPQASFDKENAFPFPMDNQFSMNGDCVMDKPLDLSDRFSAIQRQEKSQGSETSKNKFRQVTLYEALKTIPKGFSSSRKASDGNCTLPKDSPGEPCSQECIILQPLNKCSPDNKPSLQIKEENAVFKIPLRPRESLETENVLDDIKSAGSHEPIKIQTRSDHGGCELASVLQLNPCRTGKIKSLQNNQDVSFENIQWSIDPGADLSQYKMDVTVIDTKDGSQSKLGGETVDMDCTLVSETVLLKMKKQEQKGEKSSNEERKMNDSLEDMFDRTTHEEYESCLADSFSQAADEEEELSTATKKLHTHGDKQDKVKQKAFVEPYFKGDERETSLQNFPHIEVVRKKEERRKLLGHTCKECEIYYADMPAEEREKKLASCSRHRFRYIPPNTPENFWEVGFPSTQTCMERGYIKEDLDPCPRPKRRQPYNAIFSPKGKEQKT
Sequence of UniProt Q9BWH6 (Q9BWH6 whole entry, looked up): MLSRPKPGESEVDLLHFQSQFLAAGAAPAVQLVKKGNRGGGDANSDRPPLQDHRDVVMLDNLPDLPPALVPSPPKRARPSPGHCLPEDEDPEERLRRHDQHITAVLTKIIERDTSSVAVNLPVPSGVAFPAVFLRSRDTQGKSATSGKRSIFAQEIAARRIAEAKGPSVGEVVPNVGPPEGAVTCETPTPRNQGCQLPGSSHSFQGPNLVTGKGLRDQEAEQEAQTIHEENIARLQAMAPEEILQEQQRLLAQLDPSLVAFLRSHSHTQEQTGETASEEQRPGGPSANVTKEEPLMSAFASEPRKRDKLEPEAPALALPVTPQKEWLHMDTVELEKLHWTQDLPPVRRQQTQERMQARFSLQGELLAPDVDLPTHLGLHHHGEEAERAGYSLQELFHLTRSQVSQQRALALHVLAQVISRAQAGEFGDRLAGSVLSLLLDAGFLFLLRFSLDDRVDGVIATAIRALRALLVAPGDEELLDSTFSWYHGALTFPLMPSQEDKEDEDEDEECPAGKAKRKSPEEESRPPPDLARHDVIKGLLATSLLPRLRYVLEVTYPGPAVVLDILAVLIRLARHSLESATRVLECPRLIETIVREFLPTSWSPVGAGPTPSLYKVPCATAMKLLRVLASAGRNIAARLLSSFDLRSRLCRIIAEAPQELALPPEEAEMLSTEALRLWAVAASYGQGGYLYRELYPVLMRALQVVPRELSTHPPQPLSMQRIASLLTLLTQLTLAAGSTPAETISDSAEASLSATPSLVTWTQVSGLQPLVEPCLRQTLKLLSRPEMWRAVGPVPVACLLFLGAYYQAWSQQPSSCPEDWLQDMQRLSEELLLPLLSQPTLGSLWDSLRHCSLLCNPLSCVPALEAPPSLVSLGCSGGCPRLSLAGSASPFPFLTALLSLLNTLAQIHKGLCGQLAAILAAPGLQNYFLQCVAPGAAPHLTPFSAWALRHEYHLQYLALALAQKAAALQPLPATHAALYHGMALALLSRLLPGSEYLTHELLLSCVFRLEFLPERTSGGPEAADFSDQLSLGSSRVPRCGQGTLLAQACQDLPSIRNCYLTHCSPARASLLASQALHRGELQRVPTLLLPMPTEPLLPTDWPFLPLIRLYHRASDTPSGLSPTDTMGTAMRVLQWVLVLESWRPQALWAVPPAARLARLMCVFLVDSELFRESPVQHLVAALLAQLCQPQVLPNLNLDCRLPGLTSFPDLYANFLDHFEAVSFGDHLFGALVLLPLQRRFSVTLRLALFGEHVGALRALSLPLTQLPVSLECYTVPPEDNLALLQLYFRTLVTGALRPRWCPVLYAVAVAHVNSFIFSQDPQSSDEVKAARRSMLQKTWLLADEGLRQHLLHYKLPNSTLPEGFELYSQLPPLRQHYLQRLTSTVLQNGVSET
Sequence of UniProt O75150 (O75150 whole entry, looked up): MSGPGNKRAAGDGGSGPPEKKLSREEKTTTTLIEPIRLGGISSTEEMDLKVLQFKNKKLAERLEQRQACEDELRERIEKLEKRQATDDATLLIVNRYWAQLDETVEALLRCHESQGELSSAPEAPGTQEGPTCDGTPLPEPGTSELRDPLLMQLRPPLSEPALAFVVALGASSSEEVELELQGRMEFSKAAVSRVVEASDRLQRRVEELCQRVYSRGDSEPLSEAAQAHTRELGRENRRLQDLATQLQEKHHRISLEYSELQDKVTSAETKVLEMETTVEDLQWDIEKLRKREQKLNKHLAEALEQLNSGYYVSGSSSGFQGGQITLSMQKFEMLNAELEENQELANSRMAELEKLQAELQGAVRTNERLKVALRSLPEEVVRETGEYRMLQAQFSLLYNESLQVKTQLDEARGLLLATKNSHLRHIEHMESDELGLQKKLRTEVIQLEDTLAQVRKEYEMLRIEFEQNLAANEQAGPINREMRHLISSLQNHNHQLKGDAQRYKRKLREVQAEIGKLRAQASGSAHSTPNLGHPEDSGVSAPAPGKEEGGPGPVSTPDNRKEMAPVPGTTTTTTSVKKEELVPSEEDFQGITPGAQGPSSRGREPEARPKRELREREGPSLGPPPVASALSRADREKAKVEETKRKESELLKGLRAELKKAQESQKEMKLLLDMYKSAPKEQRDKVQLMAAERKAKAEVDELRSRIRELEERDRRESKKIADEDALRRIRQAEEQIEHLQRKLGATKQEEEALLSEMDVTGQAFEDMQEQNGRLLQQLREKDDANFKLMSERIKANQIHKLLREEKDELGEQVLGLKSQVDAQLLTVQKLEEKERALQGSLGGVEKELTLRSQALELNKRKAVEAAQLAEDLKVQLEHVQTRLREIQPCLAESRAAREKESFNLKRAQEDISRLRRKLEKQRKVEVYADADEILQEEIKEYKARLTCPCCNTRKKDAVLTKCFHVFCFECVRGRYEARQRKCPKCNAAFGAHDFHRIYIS
Sequence of UniProt P53805 (P53805 whole entry, looked up): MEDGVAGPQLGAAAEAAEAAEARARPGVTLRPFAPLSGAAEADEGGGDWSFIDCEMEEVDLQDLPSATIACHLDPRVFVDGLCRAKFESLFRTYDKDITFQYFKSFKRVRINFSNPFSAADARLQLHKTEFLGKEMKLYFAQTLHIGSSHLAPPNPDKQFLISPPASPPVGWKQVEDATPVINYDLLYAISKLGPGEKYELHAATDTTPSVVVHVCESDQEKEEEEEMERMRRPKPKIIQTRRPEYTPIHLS
Sequence of UniProt Q99643 (Q99643 whole entry, looked up): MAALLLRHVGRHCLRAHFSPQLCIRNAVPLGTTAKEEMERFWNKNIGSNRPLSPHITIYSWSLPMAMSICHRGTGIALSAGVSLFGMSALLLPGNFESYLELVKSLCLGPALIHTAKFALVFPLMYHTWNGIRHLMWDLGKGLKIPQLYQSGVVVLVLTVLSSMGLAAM
Sequence of UniProt Q86U06 (Q86U06 whole entry, looked up): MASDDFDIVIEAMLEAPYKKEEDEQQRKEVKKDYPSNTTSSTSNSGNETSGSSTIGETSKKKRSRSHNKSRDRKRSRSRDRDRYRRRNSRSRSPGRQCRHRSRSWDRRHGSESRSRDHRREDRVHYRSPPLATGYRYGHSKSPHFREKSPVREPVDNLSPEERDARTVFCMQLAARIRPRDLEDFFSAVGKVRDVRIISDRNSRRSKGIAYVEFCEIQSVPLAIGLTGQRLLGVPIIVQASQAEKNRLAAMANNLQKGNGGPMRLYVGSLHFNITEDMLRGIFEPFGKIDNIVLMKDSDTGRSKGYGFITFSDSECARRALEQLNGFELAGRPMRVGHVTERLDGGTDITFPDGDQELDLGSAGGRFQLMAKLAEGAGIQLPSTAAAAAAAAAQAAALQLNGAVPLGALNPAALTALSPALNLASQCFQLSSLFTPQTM
Sequence of UniProt Q9UKL0 (Q9UKL0 whole entry, looked up): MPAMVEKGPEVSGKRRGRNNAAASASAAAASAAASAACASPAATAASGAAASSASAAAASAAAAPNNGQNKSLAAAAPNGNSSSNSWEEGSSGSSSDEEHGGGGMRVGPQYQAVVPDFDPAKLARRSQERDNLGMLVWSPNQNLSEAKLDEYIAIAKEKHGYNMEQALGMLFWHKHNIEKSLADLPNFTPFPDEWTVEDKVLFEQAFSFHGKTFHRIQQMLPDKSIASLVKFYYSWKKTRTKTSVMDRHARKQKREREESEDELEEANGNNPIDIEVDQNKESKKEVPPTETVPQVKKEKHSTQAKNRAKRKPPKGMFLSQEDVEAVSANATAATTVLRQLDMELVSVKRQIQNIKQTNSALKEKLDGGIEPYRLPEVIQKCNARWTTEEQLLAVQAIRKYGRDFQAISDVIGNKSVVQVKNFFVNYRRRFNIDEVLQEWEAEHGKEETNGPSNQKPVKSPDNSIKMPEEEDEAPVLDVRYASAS
Sequence of UniProt O15541 (O15541 whole entry, looked up): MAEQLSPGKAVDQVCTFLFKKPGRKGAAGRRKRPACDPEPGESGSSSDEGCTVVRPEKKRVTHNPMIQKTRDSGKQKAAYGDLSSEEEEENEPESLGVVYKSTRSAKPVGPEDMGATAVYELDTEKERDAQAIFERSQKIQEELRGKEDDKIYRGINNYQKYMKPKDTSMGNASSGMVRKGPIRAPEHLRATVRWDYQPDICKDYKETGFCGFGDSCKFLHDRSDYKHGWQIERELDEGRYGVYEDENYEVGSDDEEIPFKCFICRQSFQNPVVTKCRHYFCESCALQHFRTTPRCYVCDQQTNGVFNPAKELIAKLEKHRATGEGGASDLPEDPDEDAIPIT

Target | log2 fold change (erlotinib) | log2 fold change [1] | log2 fold change [2] | log2 fold change [3] | log2 fold change [4] | log2 fold change [5] | log2 fold change [6] | log2 fold change [7] | log2 fold change [8] | log2 fold change (IRAK-1-4 Inhibitor I) | log2 fold change (ibrutinib) | log2 fold change [9] | log2 fold change (ralimetinib) | log2 fold change [10] | log2 fold change [11] | log2 fold change [12] | log2 fold change [13] | log2 fold change [14] | log2 fold change [15] | log2 fold change [16]
SEC13 isoform 3 (UniProt P55735) | 0.032 | 0.02 | 0.009 | -0.019 | 0 | -0.001 | -0.033 | -0.019 | 0.006 | -0.028 | -0.084 | -0.025 | 0.024 | -0.01 | -0.015 | -0.005 | 0.034 | -0.032 | 0.031 | -0.014
SDHC (UniProt Q99643) | 0.013 | 0.002 | 0.001 | 0 | -0.048 | -0.01 | 0.02 | -0.02 | -0.067 | 0.032 | 0.033 | -0.012 | 0.064 | -0.035 | -0.05 | -0.015 | -0.013 | -0.026 | 0.023 | 0.044
RALGAPA1 isoform 6 (UniProt Q6GYQ0) | 0.056 | -0.093 | 0.098 | 0.065 | -0.105 | -0.064 | -0.015 | -0.042 | 0.031 | 0.004 | 0.047 | -0.06 | 0.01 | 0.002 | -0.01 | -0.039 | 0.02 | -0.007 | 0.038 | -0.081
RBM23 isoform 2 (UniProt Q86U06) | -0.056 | 0.007 | 0.012 | -0.106 | 0.148 | -0.052 | 0.001 | -0.175 | 0.091 | -0.004 | -0.125 | -0.014 | 0.041 | -0.096 | 0.081 | 0.151 | -0.122 | 0.112 | -0.022 | 0.05
RCAN1 (UniProt P53805) | 0.06 | -0.206 | -0.033 | -0.018 | -0.04 | 0.008 | 0.045 | -0.095 | 0.016 | -0.024 | -0.019 | 0.003 | -0.004 | 0.012 | 0.002 | 0.026 | -0.027 | 0.085 | -0.02 | 0.02
QTRT2 isoform 4 (UniProt Q9H974) | -0.024 | 0.082 | -0.032 | -0.019 | -0.048 | -0.009 | -0.007 | 0.007 | 0.022 | 0.006 | 0.01 | 0.002 | 0.014 | -0.028 | -0.014 | -0.035 | 0.006 | -0.025 | -0.003 | -0.013
SCCPDH (UniProt Q8NBX0) | -0.213 | -0.055 | -0.027 | 0.083 | -0.243 | 0.052 | 0.185 | -0.03 | 0.026 | 0.016 | 0.155 | -0.042 | 0.083 | 0.112 | 0.122 | -0.017 | -0.068 | 0.055 | -0.098 | 0.187
RPAP1 (UniProt Q9BWH6) | 0.05 | -0.078 | 0.019 | 0.016 | 0.007 | -0.028 | 0.001 | -0.001 | 0.02 | 0.005 | -0.016 | 0.049 | 0.02 | -0.015 | -0.037 | 0.011 | -0.002 | -0.013 | 0.007 | -0.033
RPL28 (UniProt P46779) | -0.012 | -0.104 | 0.006 | -0.009 | -0.037 | 0.019 | 0.016 | -0.003 | 0 | -0.02 | -0.026 | -0.011 | -0.003 | -0.005 | 0.006 | -0.038 | -0.066 | -0.021 | 0.012 | 0.026
RNF40 (UniProt O75150) | -0.008 | -0.01 | 0.007 | -0.039 | -0.016 | 0.003 | -0.04 | 0.011 | 0.024 | -0.008 | 0.048 | -0.014 | 0.033 | -0.015 | -0.023 | 0.007 | -0.01 | -0.001 | -0.006 | 0.004
RCC1 isoform 2 (UniProt P18754) | 0.016 | 0.005 | -0.033 | 0 | 0.017 | 0.007 | -0.024 | -0.008 | -0.043 | -0.022 | -0.008 | 0.012 | 0.041 | 0.019 | 0.015 | -0.048 | -0.037 | -0.01 | 0.036 | 0.01
RBBP8 isoform 2 (UniProt Q99708) | 0.073 | -0.129 | -0.031 | 0.074 | 0.295 (active) | -0.004 | -0.019 | -0.017 | -0.032 | 0.033 | -0.204 | 0.005 | -0.086 | 0.011 | -0.006 | 0.003 | -0.018 | -0.066 | -0.006 | -0.143
RCOR1 (UniProt Q9UKL0) | -0.023 | 0.065 | -0.004 | -0.053 | -0.051 | 0.005 | -0.035 | -0.008 | 0.017 | 0.003 | 0.016 | -0.001 | 0.023 | -0.028 | 0.264 | 0 | 0.013 | -0.049 | 0.02 | 0.021
REXO4 (UniProt Q9GZR2) | -0.041 | -0.195 | -0.041 | -0.084 | -0.052 | 0.027 | -0.033 | -0.022 | 0.003 | -0.027 | 0.014 | 0.027 | 0.021 | 0.074 | -0.024 | 0.023 | -0.053 | -0.043 | 0.056 | 0.008
RANBP6 (UniProt O60518) | 0.045 | -0.043 | -0.003 | -0.034 | 0.061 | 0.027 | 0.021 | 0.044 | -0.019 | 0.04 | -0.034 | -0.05 | 0.025 | -0.066 | -0.034 | -0.005 | -0.017 | -0.009 | 0.026 | 0.009
RNF113A (UniProt O15541) | -0.039 | -0.039 | 0.036 | 0.027 | -0.008 | -0.01 | -0.02 | -0.005 | 0.01 | 0.02 | 0.009 | -0.003 | 0.005 | -0.049 | 0.111 | 0.015 | -0.038 | 0.024 | 0.017 | -0.03

From the supplement of paper PMC10849652
